Reference: PubChem BioAssay (Tox21)
Several values for one entry are separate records, joined by “and”; a condition that tells them apart may be missing. Identical values can stand only once. Inconclusive results are not listed. Unmarked numbers belong to inactive results. Activity calls are given as the source filed them. Unless noted, the call rests on the fitted dose curve; in most records, active means well fitted curve in the direction sought with a large enough effect in the repeat runs; inconclusive means weak or mixed curves; inactive means no such curve, though single readings can be large; an effect the other way counts as inactive or inconclusive.

target: Progesterone receptor (Homo sapiens) (UniProt P06401); test: qHTS assay to identify small molecule agonists of the progesterone receptor (PR) signaling pathway (AID 1346784; calls by dose curve; further: nearly all actives have a fitted effect of over 30% in size); details: PR-UAS-bla HEK293T, beta-lactamase FRET ratio, 16 h; series mostly up to 92.4 µM; activation: at the top concentration
Summary of the method: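 Beta-lactamase reporter read-out: after 16 hr compound treatment at 37C and a further 2 hr at room temperature with LiveBLAzer B/G FRET substrate, fluorescence was measured in PR-UAS-bla HEK 293T cells grown in 2% charcoal-stripped serum.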
On the % scale 0 is the no-effect control and ±100 the full control effect.

Progesterone receptor (Homo sapiens), sequence (P06401 whole entry, looked up): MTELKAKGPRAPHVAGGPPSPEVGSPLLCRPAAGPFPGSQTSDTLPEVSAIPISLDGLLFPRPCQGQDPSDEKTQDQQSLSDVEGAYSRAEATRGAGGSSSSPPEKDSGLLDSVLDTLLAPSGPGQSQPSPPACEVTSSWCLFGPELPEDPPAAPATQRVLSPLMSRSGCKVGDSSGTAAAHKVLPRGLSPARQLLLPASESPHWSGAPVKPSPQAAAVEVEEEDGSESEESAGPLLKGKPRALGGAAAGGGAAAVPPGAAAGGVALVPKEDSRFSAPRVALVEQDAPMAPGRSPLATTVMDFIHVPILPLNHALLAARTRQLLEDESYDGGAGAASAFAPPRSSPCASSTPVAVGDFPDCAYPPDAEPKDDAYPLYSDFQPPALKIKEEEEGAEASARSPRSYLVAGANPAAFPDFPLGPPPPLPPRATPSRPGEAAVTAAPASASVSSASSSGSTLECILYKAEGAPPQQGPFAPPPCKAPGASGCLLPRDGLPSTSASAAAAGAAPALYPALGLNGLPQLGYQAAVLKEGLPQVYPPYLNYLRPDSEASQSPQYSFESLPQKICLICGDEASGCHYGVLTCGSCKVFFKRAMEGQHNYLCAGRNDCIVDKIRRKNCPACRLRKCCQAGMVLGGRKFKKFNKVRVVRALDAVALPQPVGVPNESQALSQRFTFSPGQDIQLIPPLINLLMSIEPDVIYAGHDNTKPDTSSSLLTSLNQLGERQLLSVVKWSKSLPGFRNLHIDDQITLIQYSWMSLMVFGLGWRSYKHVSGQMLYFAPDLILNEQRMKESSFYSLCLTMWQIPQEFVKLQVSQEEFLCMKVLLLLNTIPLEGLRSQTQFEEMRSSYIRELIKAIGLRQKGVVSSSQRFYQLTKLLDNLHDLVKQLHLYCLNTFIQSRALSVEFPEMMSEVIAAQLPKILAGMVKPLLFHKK

Compound	activation
Nc1ccc(Cl)cc1C(=O)c1ccccc1	0.217%
O=c1c(C2CC(c3ccc(-c4ccc(Br)cc4)cc3)Cc3ccccc32)c(O)sc2ccccc12 (configuration not stated)	-0.184% [at 42.5 µM]
CC(=O)OC1(c2ccccc2)CCN(CCc2ccccc2)CC1	-2.2%
O=c1[nH]c2ccccc2n1CCCN1CCC(n2c(=O)[nH]c3cc(Cl)ccc32)CC1	-1.17% [at 42.5 µM]
CC[C@H]1C[C@@H]2C[C@H]3c4[nH]c5ccc(OC)cc5c4CCN(C2)[C@@H]13	-6.13%
CCN(CC)c1c([N+](=O)[O-])cc(C(F)(F)F)c(N)c1[N+](=O)[O-]	4.34%
ClC1=C(Cl)C2(Cl)C3C(Cl)C(Cl)CC3C1(Cl)C2(Cl)Cl (configuration not stated)	-5.61%
O=[N+]([O-])c1cc([N+](=O)[O-])c2ccccc2c1	7.93%

target: Progesterone receptor (Homo sapiens) (UniProt P06401); test: qHTS assay to identify small molecule antagonists of the progesterone receptor (PR) signaling pathway (AID 1346795; active means well fitted inhibition curve with a large enough effect in the signal ratio in the repeat runs, not every such curve was filed as active; the % refers to the signal ratio; further: potency means the concentration at half of the fitted maximal effect); details: PR-UAS-bla HEK293T, beta-lactamase FRET ratio, 16 h; series mostly up to 92.4 µM; activity change, negative = inhibition: at the top concentration
Summary of the method: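 Read-out is fluorescence from the LiveBLAzer B/G FRET substrate, cleaved by a UAS-controlled beta-lactamase in PR-UAS-bla HEK293T cells after 16 hr exposure to compound plus 1 nM promegestone (final), followed by 2 hr at room temperature.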

Compound	Potency	activity change, negative = inhibition [%]
Oc1cc(Cl)c(Cl)c(Cl)c1	13 µM (active)	–
O=C(Nc1ccc2[nH]ccc2c1)c1cc2cc(F)ccc2n1Cc1cccc(F)c1	12.2 µM (active)	–
Nc1ccc(Cl)cc1C(=O)c1ccccc1	17.2 µM (active)	–
CC(C)C1CCC(Cc2ccc(Cl)cc2)C1(O)Cn1cncn1 (configuration not stated)	3.4 µM (active)	–
CC[C@H](C)[C@H]1O[C@]2(C=C[C@@H]1C)C[C@@H]1C[C@@H](C/C=C(\C)[C@@H](O[C@H]3C[C@H](OC)[C@@H](O[C@H]4C[C@H](OC)[C@@H](O)[C@H](C)O4)[C@H](C)O3)[C@@H](C)/C=C/C=C3\CO[C@@H]4[C@H](O)C(C)=C[C@@H](C(=O)O1)[C@]34O)O2	16.1 µM (active)	–
CC(=O)OC1(c2ccccc2)CCN(CCc2ccccc2)CC1	–	-24.8
Nc1ccc(Cc2ccc(N)c(Cl)c2)cc1Cl	13.2 µM (active)	–
ClC1=C(Cl)C2(Cl)C3C(Cl)C(Cl)CC3C1(Cl)C2(Cl)Cl (configuration not stated)	4.31 µM (active) and 21.7 µM (active)	–
O=C1c2ccccc2C(=O)C1C(=O)C(c1ccccc1)c1ccc(Cl)cc1 (configuration not stated)	19.3 µM (active)	–
CCCCCCCCc1ccc(O)cc1	20.4 µM (active)	–

test system: not listed separately; test: qHTS assay to identify small molecule antagonists of the progesterone receptor (PR) signaling pathway - cell viability counter screen (AID 1346798); details: PR-UAS-bla HEK293T viability, CellTiter-Glo luminescence, 16 h; series mostly up to 92.4 µM; activity change, negative = cytotoxicity: at the top concentration; further: nearly all actives have a fitted effect of over 50% in size; further: potency means the concentration at half of the fitted maximal effect;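 on activity change, negative = cytotoxicity: HEK293T PR-UAS-bla cells stimulated with the agonist R5020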
Summary of the method: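 HEK293T PR-UAS-bla, 2% charcoal-stripped FBS; 4 hr pre-plate; cpd + R5020, 16 h 37C; LiveBLAzer read first; then CellTiter-Glo 30 min RT, luminescence.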

Compound	Potency	activity change, negative = cytotoxicity [%]
CC1CCC(C(C)C)C(OC(=O)c2ccccc2N)C1 (configuration not stated)	60.3 µM (active)	–
O=[N+]([O-])c1c2ccccc2cc2ccccc12	27 µM (active)	–
C[CH2][Hg][N]1C(=O)C2C(C1=O)C1(Cl)C(Cl)=C(Cl)C2(Cl)C1(Cl)Cl (configuration not stated)	14.6 µM (active)	–
N#CSCSC#N	inactive	–
O=[N+]([O-])O.O=[N+]([O-])O.[Cd]	3.06 µM (active)	–
Oc1cc(Cl)c(Cl)c(Cl)c1	–	-25.7
Oc1ccc(C2(c3ccc(O)cc3)c3ccccc3-c3ccccc32)cc1	48.6 µM (active)	–
O=C(Nc1ccc2[nH]ccc2c1)c1cc2cc(F)ccc2n1Cc1cccc(F)c1	48.6 µM (active)	–
Nc1ccc(Cl)cc1C(=O)c1ccccc1	–	-5.92
c1ccc2cc3c(cc2c1)-c1cccc2cccc-3c12	–	-19.4
CC(=O)OC1(c2ccccc2)CCN(CCc2ccccc2)CC1	–	-3.7
N#Cc1c(-c2ccc(Cl)cc2)[nH]c(C(F)(F)F)c1Br	4.33 µM (active)	–
ClC1=C(Cl)C2(Cl)C3C(Cl)C(Cl)CC3C1(Cl)C2(Cl)Cl (configuration not stated)	–	-28.8
O=C1c2ccccc2C(=O)C1C(=O)C(c1ccccc1)c1ccc(Cl)cc1 (configuration not stated)	–	-3.62
Clc1ccc(CSC(Cn2ccnc2)c2ccc(Cl)cc2Cl)cc1 (configuration not stated)	6.68 µM (active)	–
Clc1ccc(CO/N=C(\Cn2ccnc2)c2ccc(Cl)cc2Cl)c(Cl)c1	21.1 µM (active)	–
O=C(CCl)C(Cl)Cl	43.7 µM (active)	–

test system: not listed separately; test: qHTS assay to identify small molecule agonists of the progesterone receptor (PR) signaling pathway - cell viability counter screen (AID 1346799; calls by dose curve; further: nearly all actives have a fitted effect of over 45% in size; further: potency means the concentration at half of the fitted maximal effect); details: PR-UAS-bla HEK293T viability, CellTiter-Glo luminescence, 16 h; series mostly up to 92.4 µM; activity change, negative = cytotoxicity: at the top concentration
Summary of the method: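 Luminescence from CellTiter-Glo, added after the beta-lactamase FRET read in the same wells, gave cytotoxicity in PR-UAS-bla HEK293T cells treated with compounds for 16 hr at 37C.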

Compound	Potency	activity change, negative = cytotoxicity [%]
CC1CCC(C(C)C)C(OC(=O)c2ccccc2N)C1 (configuration not stated)	53.7 µM (active)	–
N#CSCSC#N	–	22.1
O=[N+]([O-])O.O=[N+]([O-])O.[Cd]	4.86 µM (active)	–
O=C(Nc1ccc2[nH]ccc2c1)c1cc2cc(F)ccc2n1Cc1cccc(F)c1	–	-28
Nc1ccc(Cl)cc1C(=O)c1ccccc1	–	-2.45
c1ccc2cc3c(cc2c1)-c1cccc2cccc-3c12	–	-12.9
CC(=O)OC1(c2ccccc2)CCN(CCc2ccccc2)CC1	–	-1.31
CCc1nn(C)c(C(=O)NCc2ccc(C(C)(C)C)cc2)c1Cl	54.5 µM (active)	–
ClC1=C(Cl)C2(Cl)C3C(Cl)C(Cl)CC3C1(Cl)C2(Cl)Cl (configuration not stated)	48.4 µM (active) and 61.1 µM (active)	–
Clc1ccc(CO/N=C(\Cn2ccnc2)c2ccc(Cl)cc2Cl)c(Cl)c1	15 µM (active)	–
O=C(CCl)C(Cl)Cl	27.6 µM (active)	–
N#CCCC(Br)(C#N)CBr (configuration not stated)	–	2.33

test system: not listed separately; test: qHTS assay to identify small molecule antagonists of the TGF-beta/Smad signaling pathway - cell viability counter screen (AID 1346824); details: SBE-bla HEK293T viability, CellTiter-Glo luminescence; series mostly up to 76.8 µM; viability change, negative = cytotoxic: at the top concentration; further: nearly all actives have a fitted effect of over 50% in size; further: potency means the concentration at half of the fitted maximal effect
Summary of the method: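 SBE-bla HEK 293T cells were plated overnight at 37 C, then given compounds in DMSO plus TGF-beta1 (added as 0.25 ng/mL solution) for 5 hr. After the bla read, CellTiter-Glo was added to the same wells and luminescence read after 30 min at room temperature.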

Compound	viability change, negative = cytotoxic	outcome	Potency
NC(=O)CCl	28.2%	–	–
O=[N+]([O-])c1c2ccccc2cc2ccccc12	-13.5%	–	–
O=[N+]([O-])O.O=[N+]([O-])O.[Cd]	–	inactive	–
Oc1cc(Cl)c(Cl)c(Cl)c1	-18%	–	–
Oc1ccc(C2(c3ccc(O)cc3)c3ccccc3-c3ccccc32)cc1	-10.3%	–	–
O=C(Nc1ccc2[nH]ccc2c1)c1cc2cc(F)ccc2n1Cc1cccc(F)c1	-22.5%	–	–
Oc1ccc(C2(c3ccc(O)cc3)CCCCC2)cc1	-21.4%	–	–
COc1cc(C=O)cc2c1[C@H](COC(N)=O)[C@]1(OC(C)=O)ON2C[C@H]2[C@@H]1N2C(C)=O	19%	–	–
Nc1ccc(Cl)cc1C(=O)c1ccccc1	-7.06%	–	–
CC(C)C1CCC(Cc2ccc(Cl)cc2)C1(O)Cn1cncn1 (configuration not stated)	–	–	54.4 µM (active)
CS(=O)(=O)c1ccc(C(=O)C2C(=O)CCCC2=O)c([N+](=O)[O-])c1	-1.97%	–	–
O=c1c(C2CC(c3ccc(-c4ccc(Br)cc4)cc3)Cc3ccccc32)c(O)sc2ccccc12 (configuration not stated)	-16.1% [at 35.3 µM]	–	–
c1ccc2cc3c(cc2c1)-c1cccc2cccc-3c12	-6%	–	–
CC(=O)OC1(c2ccccc2)CCN(CCc2ccccc2)CC1	-10.8%	–	–
Oc1ccc(C(=C(Cl)Cl)c2ccc(O)cc2)cc1	-2.5%	–	–
O=c1[nH]c2ccccc2n1CCCN1CCC(n2c(=O)[nH]c3cc(Cl)ccc32)CC1	-6.52% [at 35.3 µM]	–	–
CC[C@H]1C[C@@H]2C[C@H]3c4[nH]c5ccc(OC)cc5c4CCN(C2)[C@@H]13	-7.4%	–	–
CCc1nn(C)c(C(=O)NCc2ccc(C(C)(C)C)cc2)c1Cl	–	–	0.389 µM (active)
Nc1ccc(Cc2ccc(N)c(Cl)c2)cc1Cl	-2.88%	–	–
CCN(CC)c1c([N+](=O)[O-])cc(C(F)(F)F)c(N)c1[N+](=O)[O-]	-12.9%	–	–
ClC1=C(Cl)C2(Cl)C3C(Cl)C(Cl)CC3C1(Cl)C2(Cl)Cl (configuration not stated)	–	–	inactive
CCCOCC(=Nc1ccc(Cl)cc1C(F)(F)F)n1ccnc1	-17.6%	–	–
CC(C)(C)C(O)/C(=C\c1ccc(Cl)cc1Cl)n1cncn1 (configuration not stated)	-17.1%	–	–
O=C1c2ccccc2C(=O)C1C(=O)C(c1ccccc1)c1ccc(Cl)cc1 (configuration not stated)	-19%	–	–
Clc1ccc(CSC(Cn2ccnc2)c2ccc(Cl)cc2Cl)cc1 (configuration not stated)	-21.5% [at 35.3 µM]	–	–
Clc1ccc(CO/N=C(\Cn2ccnc2)c2ccc(Cl)cc2Cl)c(Cl)c1	-12.6% [at 35.3 µM]	–	–
O=C(CCl)C(Cl)Cl	0.554%	–	–
CCCCCCCCc1ccc(O)cc1	-26.9%	–	–
O=[N+]([O-])c1cc([N+](=O)[O-])c2ccccc2c1	-8.73%	–	–
N#CCCC(Br)(C#N)CBr (configuration not stated)	-11.4%	–	–
